# Bioassay records deposited in PubChem BioAssay by National Center for Advancing Translational Sciences (NCATS).
# This is one part of a sample in which hits are shown more often than they occur.
# Cycloheximide cs – counter-screen for Shiga toxin inhibitors: cycloheximide protein synthesis inhibition | cell reporter, cycloheximide protein synthesis inhibition counterscreen | max response, % | hit rate 12% among 300,000 | AID 2314; in the data active means max response mostly above about 13%, no sharp cut-off; inactive means mostly below about 14%; further: read at 38.3 µM for the half of the compounds with a filed dose; 0% is about no effect
# LmPK inh – LmPK (Leishmania mexicana) enzyme inhibition. Q27686. purified LmPK, Kinase-Glo ATP luminescence, 1 h. hit rate 0.37% among 290,000. Potency, µM (highest dose often 57.5 µM), without a hit: top-dose activity change, negative = inhibition, most hits filed as inhibitors; further: potency means the concentration at half of the fitted maximal effect; on the % scale 0 is the no-effect control and ±100 the full control effect
#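 Pyruvate kinase activity monitored as ATP production (luciferase luminescence). Conditions: 0.1 nM enzyme, 0.5 mM PEP, 0.1 mM ADP, 1 h, RT; normalized against uninhibited and no-enzyme wells.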
# FBPA Giardia inh – blocks Giardia fructose-bisphosphate aldolase activity; purified Giardia FBPA; Potency, µM (doses to about 59.6 µM), without a hit: at the highest dose activity, negative = inhibition, most hits filed as inhibitors; hit rate 0.71% among 290,000; AID 2451; further: potency means the concentration at half of the fitted maximal effect; on the % scale 0 is the no-effect control and ±100 the full control effect; nearly all actives have a fitted effect of over 55% in size
# Target sequence (A8B2U2 whole entry, looked up): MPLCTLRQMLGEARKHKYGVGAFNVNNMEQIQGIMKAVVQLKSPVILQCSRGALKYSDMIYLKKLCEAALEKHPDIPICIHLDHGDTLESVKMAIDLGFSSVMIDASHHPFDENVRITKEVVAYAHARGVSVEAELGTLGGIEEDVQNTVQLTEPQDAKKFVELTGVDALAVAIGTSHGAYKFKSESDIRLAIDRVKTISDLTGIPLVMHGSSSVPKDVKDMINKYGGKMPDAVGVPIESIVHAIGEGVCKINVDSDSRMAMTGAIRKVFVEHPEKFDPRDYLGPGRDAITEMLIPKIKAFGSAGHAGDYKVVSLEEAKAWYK
#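 Giardia FBPA (40 nM reagent) was preincubated 10 min at RT with compound (up to 57.5 uM final), then substrate plus GAPDH/TPI/NAD/arsenate coupling system with diaphorase/resazurin was added; resorufin fluorescence (525/598 nm) was read after 20 min.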
# Tb PYK inh – blocks Trypanosoma brucei pyruvate kinase; Q57TT1; TbPYK enzyme, Kinase-Glo Plus ATP luminescence, 45 min; Potency, µM (highest dose often 76.8 µM), inactives show at the highest dose activity, negative = inhibition, actives largely listed as inhibitors; hit rate 0.12% among 410,000; AID 624173; further: potency means the concentration at half of the fitted maximal effect; on the % scale 0 is the no-effect control and ±100 the full control effect; nearly all actives have a fitted effect of over 50% in size
#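 Assay buffer: 50 mM TEA pH 7.2, 100 mM KCl, 10 mM MgCl2, 0.05% BSA, 0.01% Tween-20. Pyruvate kinase from T. brucei plus substrate met compound, then ADP (130 uM final). Luminescence was read post 45 min RT.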
# RE007 growth inh – less growth of the S. pombe RE007 Vpr strain | S. pombe RE007 Vpr strain, BacTiter-Glo ATP luminescence, 24 h | Potency, µM (doses to about 92.2 µM), without a hit: top-dose activity change, negative = less growth, most hits filed as inhibitors | hit rate 0.21% among 360,000; active means well fitted falling curve with a large enough effect; inconclusive means small, poorly fitted or top-dose-only effect; inactive means no such curve, though single readings can be large or run the other way; further: potency means the concentration at half of the fitted maximal effect; on the % scale 0 is the no-effect control and ±100 the full control effect; nearly all actives have a fitted effect of over 50% in size
#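 Fission yeast RE007 carrying one integrated HIV-1 vpr copy, seeded at OD 0.01 in PMG+AL medium with 23 nL pinned compound. Grown 24 h at 30 degrees; viability read by BacTiter-Glo luminescence after 5 min.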
# Shiga inhibitor – blocks Shiga toxin action in Vero cells. hit rate 9.2% among 290,000. inhibition, % at 38.7 µM. AID 2315. Vero cells, Shiga toxin protein synthesis inhibition reporter; in the data active means inhibition mostly above about 28%, no sharp cut-off; inactive means mostly below about 43%; further: 0% is about no effect
# Active calls of the source: *; ? = inconclusive; / = no result shown; + = active, no number. Unless noted, the call rests on the fitted dose curve; in most records, active means well fitted curve in the direction sought with a large enough effect; inconclusive means small, poorly fitted or top-dose-only effect, or another doubt; inactive means no such curve, though single readings can be large; an effect the other way counts as inactive or inconclusive.
SMILES,Cycloheximide cs,LmPK inh,FBPA Giardia inh,Tb PYK inh,RE007 growth inh,Shiga inhibitor
CC1CC(C)CN(C(=O)C2CCN(S(=O)(=O)c3cccs3)CC2)C1 (configuration not stated),-4,-3%,5%,-1%,6%,-7
Cc1sc2ncnc(SCC(=O)NC(=O)c3cccn3C)c2c1C,1,-7%,-9%,8%,13%,-5
Cc1ccc(SCc2cn3cc(Cl)ccc3n2)cc1,52*,3%,-5%,6%,?,62*
O=C(O)c1cncc(C#Cc2ccccc2)c1,1,3%,-1%,5%,-5%,-7
COc1cccc(-c2nn(Cc3ccccc3)cc2C(=O)O)c1,3,5%,1%,0%,-14%,25
O=C(Nc1ccc2[nH]ncc2c1)c1ccccc1Br,18*,1%,6%,3%,4%,22
Nc1nn(-c2ccccc2)c(N)c1N=Nc1ccc2c(c1)OCO2,44*,-5%,-4%,-10%,-10%,+
COC(=O)N1C(=O)[C@](Cc2ccccc2)(c2ccccc2)N1C(=O)OC,21*,-8%,4%,-1%,2%,5
O=C(Nc1ccc(Cl)cc1)c1cc2c(-c3ccccc3)nn(-c3ccccc3)c2s1,/,/,/,6%,/,/
CCOC(=O)CNc1ccc(C(=O)OCC)cc1[N+](=O)[O-],4,-4%,5%,-11%,-14%,-9
c1coc(CNc2nc(-c3ccncc3)cs2)c1,36*,3%,1%,2%,-12%,72*
COc1cccc(-c2nc3c(C#N)c[nH]n3c2NC2CCCCC2)c1OC,/,/,/,-4%,/,/
Cc1cc(C)nc(Nc2n[nH]c(-c3ccccc3Br)n2)n1,48*,-13%,1%,4%,-9%,110*
O=C(COC(=O)CC12CC3CC(CC(C3)C1)C2)Nc1cccnc1Cl,25*,-1%,-1%,-3%,39%,11
O=C(Nc1nnc(SCc2ccc(F)cc2)s1)c1ccc2ncsc2c1,65*,4%,?,-13%,7%,+
Cc1ccccc1N=C1NN=C(c2ccccc2F)CS1,49*,-8%,-6%,-11%,-2%,37*
O=C(Nc1ccc2c(c1)C(=O)N(C1CCCCC1)C2=O)C1CCCO1 (configuration not stated),9.6*,6%,-1%,0%,3%,17
Cc1ccc(/C=C/C(=O)Nc2ccc(N(C)C)cc2)o1,38*,-9%,-14%,-22%,-17%,85*
Cc1cnc(CN(C)C(=O)c2ccc3oc(Cc4ccccc4)nc3c2)[nH]1,13,0%,/,-4%,3%,-3
CCc1ccc(CNC(=O)C2CC(=O)N(C3CCCC3)C2)cc1 (configuration not stated),-7,4%,-4%,0%,6%,-9
COc1cc(C(=O)Cc2nc3ccccc3n2C)cc(OC)c1OC,8,3%,13%,-15%,-18%,21
c1csc(C2=NNC(=NC3CCCCC3)SC2)c1,37*,3%,7%,-16%,-17%,75*
C(=N\Nc1ccccc1)/c1nc2ccccc2s1,64*,-6%,7%,0%,-5%,135*
CC(=O)Nc1nnc(SCc2ccc(F)cc2)s1,39*,4%,/,3%,5%,23
COc1ccc(Nc2oc(-c3cccs3)nc2C#N)cc1,62*,2%,-3%,0%,-2%,146*
CCc1ccc2nc(NC(=O)c3ccc(N4C(=O)CCC4=O)cc3)sc2c1,22*,-1%,4%,4%,-9%,38*
COc1ccccc1C(=O)OCc1nc(N)nc(Nc2ccccc2C)n1,36*,1%,0%,-6%,-21%,43
CCOC(=O)c1nc(N)c(=O)n(-c2ccc(C)cc2)n1,-1,2%,7%,-8%,13%,4
COC(=O)c1ccc(C(=O)OC)c(NC(=S)N2CCCC(C)C2)c1 (configuration not stated),-3,0%,6%,6%,-25%,-8
O=C(CCN1C(=O)c2ccccc2S1(=O)=O)Nc1cccc2ccccc12,-4,2%,4%,-7%,8%,-3
